Most compounds without a hit are left out; they make up all but 3.3% or so of the library.
Casp6 inh = human caspase-6 inhibitors, primary screen, biochemical, VEID-R110 fluorescence, single point, set 2. purified caspase-6, Z-VEID-R110 cleavage fluorescence. inhibition, % at 12.5 µM. 350,000 tested, 0.53% active. AID 686996, 2013;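 active = mean inhibition across replicates at least about 35%, with every replicate also reaching that limit, limit read from the data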;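 also: 0% = median of neutral control wells and 100% = no fluorescence left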
GSIS activator = GLuc luminescence reporter in INS-1E cells, primary screen for activators of glucose-dependent secretion of insulin | INS-1E GLuc reporter insulin secretion, 2-3 h | activation, % at 16.6 µM | 370,000 tested, 0.61% active | AID 743287, 2014;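 active = lowest replicate activation of at least 40%, so every replicate reaches that level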;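 also: 0% = median of neutral control wells and 100% = median of IBMX positive control wells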
FGF22 binding = binders of human FGF22 protein, primary screen, FGF22 synaptogenesis inhibitor project, biophysical, thermal shift, single point; recombinant FGF22 thermal shift, SYPRO orange fluorescence; percent of sucrose octasulfate shift, DMSO zero; activity (Tm shift, normalised), % at 9.99 µM; AID 651658, 2012; 340,000 tested, 1.5% active; Fibroblast growth factor 22 (Homo sapiens), Q9HCT0;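 active = mean Tm shift, scaled 0 neutral to 100 positive control, at about 1.3% or above, every replicate too, limit read from the data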
ERAP1 HTS inh = human ERAP1 aminopeptidase inhibitors, primary screen, biochemical, single point, plate reader; inhibition, % at 10.7 µM; 340,000 tested, 0.15% active; recombinant ERAP1, Leu-AMC fluorescence, 60 min; Endoplasmic reticulum aminopeptidase 1 (Homo sapiens), Q9NZ08; AID 652197, 2013;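 active = mean replicate inhibition of at least 30%, or all replicates individually reaching that 30% level; inactive = mean below 30% and not every replicate reaching it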;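 also: 0% = neutral control wells and 100% = L-leucinethiol positive control wells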
SIRT5 inh = SIRT5 desuccinylase inhibitors, primary screen, biochemical, fluorescence imaging, single point, set 5 | NAD-dependent protein deacylase sirtuin-5, mitochondrial (Homo sapiens), Q9NXA8 | Purified SirT5, succinyl-peptide AMC, trypsin-coupled fluorescence | inhibition, % at 15 µM | 330,000 tested, 1.1% active | AID 652115, 2013; in the data active = inhibition above about 15%
Active calls of the source: *; x = no result given; ! = not confirmed by another sample.

SMILES	Casp6 inh	GSIS activator	FGF22 binding	ERAP1 HTS inh	SIRT5 inh
C[C@H]1CCCCO[C@H](CN(C)Cc2ccc(C(F)(F)F)cc2)[C@@H](C)CN([C@@H](C)CO)C(=O)c2cc(NS(=O)(=O)c3ccc(F)cc3)ccc2O1	0	-16	-1	0	23*
CN(C)S(=O)(=O)Oc1ccsc1C(=O)Nc1ccc(C(F)(F)F)cc1	3	-6	0	-2	-1
O=C(Cc1ccccc1)NCC(=O)OCC(=O)c1ccccc1Cl	-1	x	112*	2	2
CNC(=S)Nc1ccc(-c2nc3ccc(C)cc3s2)cc1	-1	-4	22*	-1	-1
C[C@@H]1CCCCO[C@@H](CN(C)S(=O)(=O)c2ccc(Cl)cc2)[C@@H](C)CN([C@H](C)CO)C(=O)c2cc(NS(=O)(=O)c3ccc(F)cc3)ccc2O1	-1	13	0	3	15*
CC(C)NC(=O)N(C)C[C@@H]1Oc2c(N)cccc2C(=O)N(C)C[C@@H]1C	x	-3	x	x	x
C[C@H]1CN([C@@H](C)CO)C(=O)Cc2cc(NC(=O)Nc3ccccc3)ccc2O[C@H]1CN(C)S(=O)(=O)c1ccccc1	2	x	0	-1	-4
Cc1ccc(S(=O)(=O)NNC(=O)C23CCC(CC2)C3)cc1	-3	x	43*	4	x
COc1ccccc1-c1cn(CC[C@H]2CC[C@H](NC(=O)c3ccccc3F)[C@H](CO)O2)nn1	-1	4	0	-2	0
CN(C(=O)c1cccc(NC(=O)Cc2ccc(NC(=O)C3CCN(C(=O)C4CCC4)CC3)cc2)c1)C1CC1	1	-7	0	0	23*
CCC(=O)N[C@@H]1CC[C@H](CC(=O)NCc2ccccc2OC)O[C@H]1CO	0	17	1	0	4
O=C1/C(=C/c2cccs2)NC(=S)N1C1CC1	1	47*	0	6	0
COc1cc(/C=C/C(=O)OCC(=O)NCCc2ccccc2)cc(OC)c1OC	-1	-11	44*	-2	-2
C[C@@H]1CN([C@@H](C)CO)S(=O)(=O)c2ccc(-c3ccc(C#N)cc3)cc2O[C@@H]1CN(C)Cc1ccccn1	45*!	24	0	3	3
C[C@H](O)C#Cc1ccc([C@H]2[C@H]3CN(CC4CC4)CCCCN3[C@H]2CO)cc1	5	-2	0	-1	16*
CCOC(=O)c1oc2ccccc2c1NC(=O)c1ccco1	-4	49*	0	-1	1
Cc1ccc(CNC(=O)C2CCCN(c3nc(C)cc(C)n3)C2)cc1 (stereo unspecified)	-1	31	43*	3	-2
CNC[C@H]1Oc2ccc(N)cc2CC(=O)N(C)C[C@@H]1C	x	4	x	x	x
COC(=O)C1=C(C)N(Cc2ccccc2C(F)(F)F)C(=NCc2ccc3c(c2)OCO3)NC1c1ccccc1 (stereo unspecified)	0	-25	0	0	17*
COc1ccc(S(=O)(=O)Nc2ccc3c(c2)CC(=O)N([C@@H](C)CO)C[C@H](C)[C@H](CN(C)Cc2ccc(Oc4ccccc4)cc2)O3)cc1	x	3	0	3	17*
CC(C)COCC(O)CC(Cc1ccccc1)C(=O)NN (stereo unspecified)	2	-32	43*	2	2
COc1ccc([C@H]2C/C=C\C[C@H](c3ccc4c(c3)OCO4)NC(=O)[C@H](c3ccccc3)CC(=O)N2)c(OC)c1	x	3	x	x	x
CCOC(=O)c1oc2cc(O)c(CC)cc2c(=O)c1-c1ccc2c(c1)OCCO2	0	19	0	1	2
COc1cccc(S(=O)(=O)Nc2ccc3c(c2)C(=O)N(C)C[C@@H](OC)[C@H](C)CN(Cc2ccccc2F)[C@H](C)CO3)c1	0	4	0	2	x
Cc1nc2c(=O)[nH]c(=S)[nH]c2[nH]c1=O	93*	26	0	3	41*
C[C@@H]1CCCCO[C@H](CN(C)C(=O)CCC(F)(F)F)[C@H](C)CN([C@@H](C)CO)C(=O)c2cc(NS(=O)(=O)c3ccc(Cl)cc3)ccc2O1	1	7	0	-1	17*!
O=C(Nc1nnc(-c2cccs2)o1)c1ccc(S(=O)(=O)N2CCOCC2)cc1	-1	11	44*	-2	2
CCCCNC(=O)c1cc(C)nc2ccccc12	2	-1	1	-5	-2
COc1ccc2cc(C#N)c(SCC(=O)N3CCCC3)nc2c1	0	-8	x	2	-4

Source: PubChem
